# Out of some 370,000 compounds screened, about 3,100 (0.84%) were called active. Shown is part of a subset that was picked to be rich in actives. Unmarked numbers belong to inactive results.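 How the source made its calls: active means inhibition above the mean of compounds lying between control limits plus 3 SD, set per campaign (cut at about 8.5% in these data); inactive means the rest.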
# Biological target: Disintegrin and metalloproteinase domain-containing protein 17 (Homo sapiens) (UniProt P78536)
# Sequence (P78536 215-824 limits assumed): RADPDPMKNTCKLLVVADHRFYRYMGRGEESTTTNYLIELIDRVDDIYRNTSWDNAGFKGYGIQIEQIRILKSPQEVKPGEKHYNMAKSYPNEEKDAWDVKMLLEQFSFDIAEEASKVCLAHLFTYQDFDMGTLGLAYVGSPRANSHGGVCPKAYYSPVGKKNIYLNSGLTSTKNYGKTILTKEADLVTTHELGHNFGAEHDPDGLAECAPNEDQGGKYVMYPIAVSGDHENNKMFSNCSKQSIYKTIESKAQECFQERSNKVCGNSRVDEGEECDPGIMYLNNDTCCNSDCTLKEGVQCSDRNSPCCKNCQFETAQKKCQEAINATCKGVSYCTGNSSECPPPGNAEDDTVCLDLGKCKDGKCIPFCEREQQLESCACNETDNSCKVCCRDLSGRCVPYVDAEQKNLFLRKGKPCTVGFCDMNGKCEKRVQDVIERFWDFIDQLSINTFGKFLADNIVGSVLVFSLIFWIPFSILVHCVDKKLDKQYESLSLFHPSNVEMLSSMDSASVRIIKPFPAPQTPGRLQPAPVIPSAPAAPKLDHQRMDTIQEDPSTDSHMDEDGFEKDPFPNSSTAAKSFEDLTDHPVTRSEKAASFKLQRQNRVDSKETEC
# Test: inhibition of ADAM17 peptide cleavage – biochemical, QFRET, primary screen (AID 720648);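 further: 0% = DMSO-only wells as the low control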
# Conditions: recombinant ADAM17, EDANS/DABCYL FRET peptide cleavage; at 6.95 µM; hits give high values
row,Compound,inhibition
1,O=C(Nc1ccc(Br)cc1)OCCN1C(=O)CCC12CCC(c1ccccc1)CC2 (centres undefined),-0.94%
2,CCOC(=O)[C@]12CCCC3=C1N(CCC3)C(=O)[C@@H](CC(=O)NCC13CC4CC(CC(C4)C1)C3)C2,0.7%
3,COC(=O)c1cccc(Cn2ccc3ccc(-c4ccc5ccn(C(=O)C6CCCCC6)c5c4)cc32)c1,-4.69%
4,CCOc1ccccc1NC(=O)NC1CCCCCCC1,2.55%
5,Cc1ccc(NC(=O)c2cc(C)nn2-c2ccccc2)c(C)c1,3.11%
6,C=C(C)C#CC(Cc1ccccc1)N(CC1CC1)/C(N)=N/C(=O)OCc1ccccc1 (centres undefined),-26.4%
7,CN(C)S(=O)(=O)c1cccc(NC(=O)COC(=O)/C=C/c2cccs2)c1,-0.31%
8,N#Cc1nc(Cc2cccc3ccccc23)oc1NCc1ccc2c(c1)OCO2,9.51% (active)
9,COP(=O)(O)CNC(=O)OCc1ccccc1,1.95%
10,Clc1ccc(C(Cn2ccnc2)OCc2ccsc2Cl)c(Cl)c1 (centres undefined),8.72% (active)
11,COc1ccc(Cl)cc1NC(=O)COC(=O)c1ccc(Br)o1,-0.97%
12,CN(CC(=O)Nc1ccc(S(=O)(=O)N2CCCC2)cc1)Cc1ccc(Cl)c(Cl)c1,4.22%
13,Cc1cc(NC(=O)c2ccccc2C)no1,-1.75%
14,C=CCC[C@H](Cc1ccc(F)cc1)C(=O)OC[C@@H](NC(=O)[C@@H](CC=C)CC(=O)N[C@H](CO)Cc1ccccc1)C(C)(C)C,4.84%
15,COc1ccc(-c2ccc(CN3C(CC(C)C)C(=O)N(Cc4cn(CC5CCCCC5)nn4)CCS3(=O)=O)cc2)cn1 (centres undefined),3.81%
16,C=CCN1[C@@H](Cc2ccccc2)COc2cccc(N3CCSCC3)c2S1(=O)=O,-1.76%
17,Cn1c(=O)c2c(nc(N/N=C/c3cccs3)n2Cc2ccc(Br)cc2)n(C)c1=O,9.47% (active)
18,O=Nc1c(O)cc(O)c2ccccc12,10.5% (active)
19,CN1C(=O)c2cc(NS(C)(=O)=O)ccc2OC[C@@H]2O[C@@H](CC(=O)NCc3ccc(-c4ccccc4)cc3)CC[C@H]21,-3.9%
20,Cc1cc(C)n2ncc(C(=O)Nc3ccc4c(c3)OCCO4)c2n1,-3.48%
21,O=C(COC(=O)CCc1nc2ccccc2c(=O)[nH]1)Nc1ccc(N2CCOCC2)cc1,-2.52%
22,COc1cccc(CNc2ncc(-c3ccccc3)n2C)c1,5.33%
23,O=C(OCc1ccc(-c2ccccc2)cc1)c1cccc(O)c1,9.14% (active)
24,CC(C)N(C(=O)[C@H]1C[C@H](CC(=O)NCCC2=CCCCC2)C(=O)N2CCc3c([nH]c4cc(CCC(=O)N(C)C)ccc34)[C@]12C)C(C)C,-3.26%
